# From PubChem BioAssay AID1159580 (chemical genetic matrix, 2015)
# Out of some 5,500 compounds screened, about 2,000 (36%) were called active. Inconclusive results (about 18%) are left out. Some of the results follow. Values without a mark were called inactive. No stated cut-off is given here; in the data, active means normalized growth mostly below about 0.91 (no sharp cut-off); inconclusive means no clear call, values can overlap the other calls; inactive means mostly above about 0.92.
# Test: chemical genetic growth profiling, strain panel (AID 1159580);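 further: tested at 20 µM; growth read once vehicle control cultures reached saturation at 30 °C; 1 = growth at the plate median or of vehicle wells; lower values mean less growth of the strain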
# Conditions: growth OD
structure (smiles),measurement,setting,value
CCC(c1ccc(O)cc1)C(CC)c1ccc(O)cc1 (stereo not drawn),normalized growth,"S. cerevisiae deletion strains, locus YJR075W, strain HOC1, hits give low values",1.01
same,normalized growth,"S. cerevisiae deletion strains, locus YKL009W, strain mrt4, hits give low values",0.871 (active)
same,normalized growth,"S. cerevisiae deletion strains, locus YKL068W, hits give low values",0.99
same,normalized growth,"S. cerevisiae deletion strains, locus YKL085W, strain MDH1 (second series), hits give low values",0.984
same,normalized growth,"S. cerevisiae deletion strains, locus YKL085W, strain MDH1, hits give low values",0.984
same,normalized growth,"S. cerevisiae deletion strains, locus YKL160W, strain elf1, hits give low values",0.928
same,normalized growth,"S. cerevisiae deletion strains, locus YKL190W, strain CNB1, hits give low values",0.994
same,normalized growth,"S. cerevisiae deletion strains, locus YKR001C, strain vps1, hits give low values",0.99
same,normalized growth,"S. cerevisiae deletion strains, locus YKR026C, strain gcn3, hits give low values",0.982
same,normalized growth,"S. cerevisiae deletion strains, locus YKR091W, strain srl3, hits give low values",1
same,normalized growth,"S. cerevisiae deletion strains, locus YLL001W, strain dnm1, hits give low values",0.943
same,normalized growth,"S. cerevisiae deletion strains, locus YLL026W, hits give low values",0.862 (active)
same,normalized growth,"S. cerevisiae deletion strains, locus YLL041C, strain sdh2, hits give low values",0.976
same,normalized growth,"S. cerevisiae deletion strains, locus YLR027C, strain aat2, hits give low values",0.829 (active)
same,normalized growth,"S. cerevisiae deletion strains, locus YLR039C, strain RIC1, hits give low values",0.6 (active)
same,normalized growth,"S. cerevisiae deletion strains, locus YLR058C, strain SHM2, hits give low values",1
same,normalized growth,"S. cerevisiae deletion strains, locus YLR102C, strain apc9, hits give low values",1.01
same,normalized growth,"S. cerevisiae deletion strains, locus YLR221C, strain rsa3, hits give low values",0.828 (active)
same,normalized growth,"S. cerevisiae deletion strains, locus YLR258W, strain gsy2, hits give low values",0.902 (active)
same,normalized growth,"S. cerevisiae deletion strains, locus YLR262C, strain YPT6 (second series), hits give low values",0.396 (active)
same,normalized growth,"S. cerevisiae deletion strains, locus YLR262C, strain YPT6, hits give low values",0.575 (active)
same,normalized growth,"S. cerevisiae deletion strains, locus YLR268W, strain sec22, hits give low values",0.912
same,normalized growth,"S. cerevisiae deletion strains, locus YLR320W, strain mms22, hits give low values",0.868 (active)
same,normalized growth,"S. cerevisiae deletion strains, locus YLR330W, strain CHS5, hits give low values",1.01
same,normalized growth,"S. cerevisiae deletion strains, locus YLR342W, strain FKS1 (second series), hits give low values",0.962
same,normalized growth,"S. cerevisiae deletion strains, locus YLR342W, strain FKS1, hits give low values",0.938
same,normalized growth,"S. cerevisiae deletion strains, locus YLR357W, strain rsc2, hits give low values",0.984
same,normalized growth,"S. cerevisiae deletion strains, locus YLR370C, strain arc18, hits give low values",0.993
same,normalized growth,"S. cerevisiae deletion strains, locus YLR371W, strain rom2, hits give low values",1.01
same,normalized growth,"S. cerevisiae deletion strains, locus YLR384C, strain iki3, hits give low values",1.01
same,normalized growth,"S. cerevisiae deletion strains, locus YLR418C, strain cdc73, hits give low values",0.871
same,normalized growth,"S. cerevisiae deletion strains, locus YML016C, strain PPZ1, hits give low values",0.996
same,normalized growth,"S. cerevisiae deletion strains, locus YML032C, strain rad52, hits give low values",0.935
same,normalized growth,"S. cerevisiae deletion strains, locus YML120C, strain ndi1, hits give low values",0.733 (active)
same,normalized growth,"S. cerevisiae deletion strains, locus YML124C, strain tub3, hits give low values",1.01
same,normalized growth,"S. cerevisiae deletion strains, locus YMR058W, strain fet3, hits give low values",0.864 (active)
same,normalized growth,"S. cerevisiae deletion strains, locus YMR078C, strain ctf18, hits give low values",0.994
same,normalized growth,"S. cerevisiae deletion strains, locus YMR125W, strain sto1, hits give low values",1.01
same,normalized growth,"S. cerevisiae deletion strains, locus YMR129W, hits give low values",0.957
same,normalized growth,"S. cerevisiae deletion strains, locus YMR205C, strain PFK2, hits give low values",0.844 (active)
same,normalized growth,"S. cerevisiae deletion strains, locus YMR223W, strain ubp8, hits give low values",0.94
same,normalized growth,"S. cerevisiae deletion strains, locus YMR231W, strain pep5, hits give low values",1.01
same,normalized growth,"S. cerevisiae deletion strains, locus YMR263W, strain SAP30, hits give low values",0.973
same,normalized growth,"S. cerevisiae deletion strains, locus YMR307W, strain GAS1, hits give low values",0.592 (active)
same,normalized growth,"S. cerevisiae deletion strains, locus YNL067W, strain RPL9B, hits give low values",0.956
same,normalized growth,"S. cerevisiae deletion strains, locus YNL071W, strain lat1, hits give low values",0.786 (active)
same,normalized growth,"S. cerevisiae deletion strains, locus YNL128W, strain TEP1, hits give low values",1.02
same,normalized growth,"S. cerevisiae deletion strains, locus YNL153C, strain GIM3, hits give low values",0.982
same,normalized growth,"S. cerevisiae deletion strains, locus YNL209W, strain ssb2, hits give low values",0.976
same,normalized growth,"S. cerevisiae deletion strains, locus YNL233W, strain BNI4, hits give low values",0.974
same,normalized growth,"S. cerevisiae deletion strains, locus YNL248C, strain rpa49, hits give low values",0.942
same,normalized growth,"S. cerevisiae deletion strains, locus YNL250W, strain rad50, hits give low values",0.985
same,normalized growth,"S. cerevisiae deletion strains, locus YNL271C, strain bni1, hits give low values",0.985
same,normalized growth,"S. cerevisiae deletion strains, locus YNL298W, strain CLA4, hits give low values",0.912
same,normalized growth,"S. cerevisiae deletion strains, locus YNL307C, strain MCK1, hits give low values",0.877 (active)
same,normalized growth,"S. cerevisiae deletion strains, locus YNL322C, strain KRE1 (second series), hits give low values",0.985
same,normalized growth,"S. cerevisiae deletion strains, locus YNL322C, strain KRE1, hits give low values",1.01
same,normalized growth,"S. cerevisiae deletion strains, locus YNR049C, strain mso1, hits give low values",1
same,normalized growth,"S. cerevisiae deletion strains, locus YNR052C, strain pop2, hits give low values",0.938
same,normalized growth,"S. cerevisiae deletion strains, locus YOL006C, strain TOP1, hits give low values",0.769
same,normalized growth,"S. cerevisiae deletion strains, locus YOL012C, strain htz1",1.31
same,normalized growth,"S. cerevisiae deletion strains, locus YOL147C, strain pex11, hits give low values",0.997
same,normalized growth,"S. cerevisiae deletion strains, locus YOR001W, strain rrp6, hits give low values",0.808 (active)
same,normalized growth,"S. cerevisiae deletion strains, locus YOR061W, strain CKA2, hits give low values",0.984
same,normalized growth,"S. cerevisiae deletion strains, locus YOR069W, strain VPS5, hits give low values",0.999
same,normalized growth,"S. cerevisiae deletion strains, locus YOR070C, strain gyp1, hits give low values",0.942
same,normalized growth,"S. cerevisiae deletion strains, locus YOR080W, strain dia2, hits give low values",0.974
same,normalized growth,"S. cerevisiae deletion strains, locus YOR083W, strain WHI5, hits give low values",0.899
same,normalized growth,"S. cerevisiae deletion strains, locus YOR106W, strain vam3, hits give low values",0.804 (active)
same,normalized growth,"S. cerevisiae deletion strains, locus YOR136W, strain idh2, hits give low values",0.996
same,normalized growth,"S. cerevisiae deletion strains, locus YOR144C, strain elg1, hits give low values",1.01
same,normalized growth,"S. cerevisiae deletion strains, locus YOR184W, strain ser1, hits give low values",0.761 (active)
same,normalized growth,"S. cerevisiae deletion strains, locus YOR265W, strain rbl2, hits give low values",0.966
same,normalized growth,"S. cerevisiae deletion strains, locus YOR270C, strain vph1, hits give low values",0.792
same,normalized growth,"S. cerevisiae deletion strains, locus YOR290C, strain snf2, hits give low values",0.953
same,normalized growth,"S. cerevisiae deletion strains, locus YOR316C, strain cot1, hits give low values",1.01
same,normalized growth,"S. cerevisiae deletion strains, locus YPL051W, strain arl3, hits give low values",0.849 (active)
same,normalized growth,"S. cerevisiae deletion strains, locus YPL055C, strain LGE1, hits give low values",0.979
same,normalized growth,"S. cerevisiae deletion strains, locus YPL078C, strain atp4, hits give low values",0.895
same,normalized growth,"S. cerevisiae deletion strains, locus YPL106C, strain sse1, hits give low values",0.93
same,normalized growth,"S. cerevisiae deletion strains, locus YPL240C, strain hsp82, hits give low values",0.971
same,normalized growth,"S. cerevisiae deletion strains, locus YPL241C, strain CIN2, hits give low values",0.998
same,normalized growth,"S. cerevisiae deletion strains, locus YPR119W, strain clb2, hits give low values",1
same,normalized growth,"S. cerevisiae deletion strains, locus YPR141C, strain kar3, hits give low values",0.994
same,normalized growth,"S. cerevisiae deletion strains, locus YPR163C, strain tif3, hits give low values",1.02
same,normalized growth,"S. cerevisiae deletion strains, locus YPR167C, strain met16, hits give low values",0.987
same,normalized growth,"S. cerevisiae deletion strains, strain wtn01, hits give low values",0.959
same,normalized growth,"S. cerevisiae strains, strain wild type, hits give low values",0.995
